Compound activity from PubChem BioAssay.
Compounds with a hit are over-represented: about 6.7% of the library has one in this group of screens.
BoNT-F LC inh: inhibitors of Botulinum neurotoxin F light chain protease; inhibition, % at 10 µM; 360,000 tested, 0.22% active; Multiplex microsphere protease cleavage assay, flow cytometry; AID 588497; in the data active means inhibition above about 35%, passing the limit was not always enough; inconclusive means no clear call, values can overlap the other calls
BoNT A protease: BoNT A light chain protease inhibition; multiplex microsphere protease substrate cleavage, flow cytometry; inhibition, % at 10 µM; 360,000 tested, 0.17% active; AID 588499; in the data active means inhibition above about 30%; inconclusive means no clear call, values can overlap the other calls
Autofluor counter: counter-screen for toxin protease inhibitors: compound fluorescence. compound autofluorescence counterscreen, microsphere flow cytometry; stronger effect = higher value. fluorescence intensity (test concentration not listed). 360,000 tested, 3.1% active. AID 624483; in the data active means fluorescence intensity above about 16000; inconclusive means no clear call, values can overlap the other calls
GDH-TPI counter-1: inhibits GDH-TPI coupling enzymes, artifact for Mtb FBA screen; GDH-TPI coupled enzyme counterscreen, NADH absorbance; 360,000 tested, 1.2% active; inhibition, % at 4.8 µM; AID 588335; in the data active means inhibition above about 30%
Anthrax LF prot: inhibitors of Bacillus anthracis lethal factor protease; inhibition, % at 10 µM; multiplex microsphere protease cleavage assay, LF; 360,000 tested, 0.12% active; in the data active means inhibition above about 30%; inconclusive means no clear call, values can overlap the other calls
Target sequence (P15917 whole entry, looked up): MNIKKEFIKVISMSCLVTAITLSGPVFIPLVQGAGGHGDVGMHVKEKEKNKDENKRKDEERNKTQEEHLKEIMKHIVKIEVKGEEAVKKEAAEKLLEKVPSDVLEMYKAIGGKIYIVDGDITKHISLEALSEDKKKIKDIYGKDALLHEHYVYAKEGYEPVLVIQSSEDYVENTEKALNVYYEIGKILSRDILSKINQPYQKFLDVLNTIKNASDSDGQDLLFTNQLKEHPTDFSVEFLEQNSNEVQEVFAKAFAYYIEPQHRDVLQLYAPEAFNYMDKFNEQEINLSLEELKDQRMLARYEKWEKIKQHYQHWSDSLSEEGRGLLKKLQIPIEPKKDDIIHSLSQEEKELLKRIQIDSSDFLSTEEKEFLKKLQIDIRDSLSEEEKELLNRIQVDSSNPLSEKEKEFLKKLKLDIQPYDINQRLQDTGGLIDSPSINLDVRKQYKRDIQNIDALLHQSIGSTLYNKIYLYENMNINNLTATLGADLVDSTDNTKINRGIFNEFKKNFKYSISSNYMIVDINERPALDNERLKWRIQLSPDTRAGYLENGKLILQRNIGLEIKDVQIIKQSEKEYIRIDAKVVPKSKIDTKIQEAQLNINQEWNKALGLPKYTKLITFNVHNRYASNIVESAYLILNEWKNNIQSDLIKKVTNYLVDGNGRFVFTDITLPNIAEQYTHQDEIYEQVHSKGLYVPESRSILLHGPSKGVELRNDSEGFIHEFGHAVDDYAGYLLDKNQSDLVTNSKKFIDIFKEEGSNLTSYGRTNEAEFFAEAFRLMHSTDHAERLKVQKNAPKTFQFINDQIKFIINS
FBA Mtb inh: inhibitors of M. tuberculosis fructose-bisphosphate aldolase | P9WQA3 | purified M. tuberculosis FBA, fluorescence read-out | inhibition, % at 1 µM | 360,000 tested, 2.3% active | AID 588726
Mtb FBA confirm: confirmation of M. tuberculosis fructose-bisphosphate aldolase inhibitors. shares compounds with FBA Mtb inh. purified M. tuberculosis FBA, fluorescence read-out. inhibition, % at 1 µM. 5,600 tested, 78% active. AID 651616
GDH-TPI counter-2: GDH-TPI inhibition counter-screen for FBA inhibitors. shares compounds with FBA Mtb inh. GDH-TPI coupled enzyme counterscreen, fluorescence. inhibition, % at 1 µM. 5,600 tested, 81% active; in the data active means inhibition above about 10%
GDH-TPI dose: GDH-TPI dose response counter-screen for Mtb FBA; shares compounds with FBA Mtb inh; GDH-TPI coupled enzyme assay, fluorescence, artifact counterscreen; IC50, µM; 170 tested, 79% active; AID 652145; call rule not given here
Numbers stand for hits; 0 = inactive; ? = inconclusive; - = no result given; + = active, no number. Unless noted, no stated cut-off is given here; in the data, active means inhibition above about 27%; inactive means the rest.

SMILES	BoNT-F LC inh	BoNT A protease	Autofluor counter	GDH-TPI counter-1	Anthrax LF prot	FBA Mtb inh	Mtb FBA confirm	GDH-TPI counter-2	others
CNC(=O)C1Cc2c(-c3ccc4c(c3)OCO4)ccnc2O1 (stereo unspecified)	0	0	0	0	0	59.7	96.8	76.5
CN1CCN(c2nc(Cl)ncc2F)CC1	0	0	0	0	0	0	-	-
O=C(NCCc1ccccc1)c1cccnc1	0	0	0	0	0	0	-	-
Cc1ccc(S(=O)c2snnc2C)cc1 (stereo unspecified)	0	0	0	0	0	0	-	-
COc1cc(S(=O)(=O)N(Cc2cccc(OC)c2OC)CC2CCCO2)ccc1-n1cnnn1 (stereo unspecified)	0	0	0	0	0	0	-	-
CCN(CC)C(=O)COc1ccc2c(c1)C(=O)CC(C)(C)O2	0	0	0	0	0	59	87	72
Cn1c(-c2ccc(N)cc2)nc2ccccc21	0	0	0	0	0	88	+	+
Cc1ccc(-c2cc(-c3ccccc3)cc(-c3ccccc3)[n+]2-c2ccccc2C(=O)O)cc1	0	0	0	0	0	54	0	0
CCNC(=O)N(C)[C@H]1C[C@H]2c3[nH]c4ccccc4c3CCN2C[C@H]1[C@H](C)O	0	0	0	-	0	0	-	-
CCOC(=O)c1sc(NC(=O)Cc2ccccc2OC)nc1C	-	-	-	0	-	0	-	-
Cc1cccn2c(=O)c3cc(C(=O)NC4CCCCCC4)sc3nc12	0	0	0	0	0	0	-	-
CCN1C(=O)[C@H]2[C@@H](c3ccc(-c4ccc(OC)cc4)cc3)N[C@@](C)(C(=O)OC)[C@H]2C1=O	0	0	0	0	0	100	135	94
CC(C)c1nnc(NC(=O)CCc2ccccc2)s1	0	0	0	0	0	0	-	-
COc1ccc(NC(=O)CN(C)C(=O)c2ccc3ccccc3c2)cc1	0	0	0	0	0	0	-	-
Nc1nc2c(ncn2-c2ccccc2)c(=O)[nH]1	0	0	0	0	0	0	-	-
Cc1cc(C)c(OCCCNC2CCCC2)c(Br)c1	0	0	0	0	0	67	+	+
O=C(O)c1ccccc1NS(=O)(=O)c1cccc2nsnc12	?	0	0	0	0	0	-	-
Cc1cc(C)n2ncc(C(=O)NCc3cccnc3)c2n1	0	0	0	0	0	42	43	42
Cc1cc(C)c(C)c(S(=O)(=O)Nc2ccccc2C(=O)O)c1C	0	0	0	0	0	27.3	0	10.8
CCCCOC(=O)CSc1nnc(-c2cc(OC)c(OC)c(OC)c2)o1	?	?	?	0	?	0	-	-
Cn1c(=O)c2cc(NC(=O)NCc3ccc(F)cc3)ccc2n1Cc1cccc(C(F)(F)F)c1	0	0	0	0	0	98.3	152.2	139.1
Clc1ccc(-n2ncc3c(NCCN4CCOCC4)ncnc32)cc1	0	0	0	0	0	0	-	-
CCc1cc(=O)oc2cc(OCC(=O)N3CC[C@@]4(O)CCCC[C@H]4C3)ccc12	0	0	0	0	0	30	64	48
CCOC(=O)C1CCN(C(=O)CCc2c(C)nc3cc(-c4ccc(OC)cc4OC)nn3c2C)CC1	0	0	0	0	0	50.1	99.6	67.5
CCc1ccc(OCc2nnc(-c3ccccc3Br)o2)cc1	-	-	-	0	-	0	-	-
SMILES	BoNT-F LC inh	BoNT A protease	Autofluor counter	GDH-TPI counter-1	Anthrax LF prot	FBA Mtb inh	Mtb FBA confirm	GDH-TPI counter-2	others
CSc1nc(N)n2nc(C)cc2n1	0	0	0	-	0	0	-	-
CN1CCN(c2ccc(CNC(=O)C3(C)Cc4c(-c5ccc6c(c5)OCO6)ccnc4O3)cc2)CC1 (stereo unspecified)	0	0	0	0	0	33	121	103
CC(=O)Nc1nnc(S(N)(=O)=O)s1	0	0	0	0	0	0	-	-
COc1ccc(NS(=O)(=O)c2ccc(NC(=O)CCNS(=O)(=O)c3ccc(C)cc3)cc2)cc1	0	0	0	0	0	0	-	-
COc1ccc2nc(/C=N/NC(=O)CCCCCNC(=O)OC(C)(C)C)ccc2c1	?	0	0	33.3	0	62.9	94.5	86.0
CC1(C(=O)NCC2CC2)Cc2c(-c3ccc4c(c3)OCO4)ccnc2O1 (stereo unspecified)	0	0	0	0	0	88	76	51
O=C(CCN1C(=O)c2cccc3cccc(c23)C1=O)N1CCN(Cc2ccc3c(c2)OCO3)CC1	0	0	0	0	0	0	-	-
O=C(CN1C(=O)NC2(CCCCC2)C1=O)Oc1ccc2c(C(F)(F)F)cc(=O)oc2c1	?	0	0	0	0	31	107	70
COc1ccc(-c2cc3nc(-c4ccccc4)cc(N4CCN(C(C)=O)CC4)n3n2)cc1	0	0	0	0	0	70	0	0
COC(=O)c1ccc(C(C2C(=O)CC(C)(C)CC2=O)C2C(=O)CC(C)(C)CC2=O)cc1	?	?	0	0	0	0	-	-
COc1ccc2nc(Nc3nc4cc5c(cc4s3)OCO5)sc2c1	0	0	0	0	0	57	+	+
O=C(Nc1cccc(Cl)c1N1CCOCC1)c1cccs1	0	0	0	0	0	0	-	-
CCc1cccc(NC(=S)Nc2cccc3ccccc23)c1	0	0	0	0	0	46	86	77
O=C(/C=C/c1ccccc1)NC(NC(=S)Nc1ccc(Cl)cc1Cl)C(Cl)(Cl)Cl (stereo unspecified)	0	0	0	0	0	0	-	-
N#CC1=C2SCN(Cc3ccco3)CN2C(=O)CC1c1c(F)cccc1Cl (stereo unspecified)	0	0	0	0	0	0	-	-
CCCCN(c1nc2ccccc2nc1Cl)S(=O)(=O)c1ccc(C)cc1	0	0	0	0	0	0	-	-
